Compound activity: PubChem, National Center for Advancing Translational Sciences (NCATS)
Cycloheximide cs = counter-screen for Shiga toxin inhibitors: cycloheximide protein synthesis inhibition; cell reporter, cycloheximide protein synthesis inhibition counterscreen; 12% of 300,000 active; max response, %; in the data active = max response mostly above about 13%, no sharp cut-off; inactive = mostly below about 14%; note: read at 38.3 µM for the half of the compounds with a filed dose
Shiga toxin inh = blocks Shiga toxin action in Vero cells. Vero cells, Shiga toxin protein synthesis inhibition reporter. inhibition, % at 38.7 µM. 9.2% of 290,000 active. AID 2315; in the data active = inhibition mostly above about 28%, no sharp cut-off; inactive = mostly below about 43%
FBPA Giardia inh = blocks Giardia fructose-bisphosphate aldolase activity | AID 2451 | purified Giardia FBPA | Potency, µM (top dose mostly 59.6 µM), hits mostly inhibitors | 0.71% of 290,000 active; note: nearly all actives have a fitted effect of over 55% in size
Target sequence (A8B2U2 whole entry, looked up): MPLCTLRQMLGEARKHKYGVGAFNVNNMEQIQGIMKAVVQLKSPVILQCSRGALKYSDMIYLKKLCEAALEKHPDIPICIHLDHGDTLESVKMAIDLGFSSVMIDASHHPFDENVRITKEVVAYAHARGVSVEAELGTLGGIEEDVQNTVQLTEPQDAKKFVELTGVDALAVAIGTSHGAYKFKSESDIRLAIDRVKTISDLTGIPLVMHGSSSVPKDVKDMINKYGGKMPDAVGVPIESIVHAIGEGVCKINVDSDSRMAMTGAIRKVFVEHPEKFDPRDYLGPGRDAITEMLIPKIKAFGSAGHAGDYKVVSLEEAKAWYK
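40 nM FBPA preincubated 10 min at RT with compound (up to 57.5 uM final), then substrate plus GAPDH/TPI/NAD/arsenate coupling and diaphorase/resazurin added. Fluorescence read after 20 min at RT, 525/598 nm.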
Pf growth 96h = P. falciparum growth inhibition at 96 hour, primary screen for plastid delayed-death inhibitors | 6.9% of 320,000 active | Potency, µM (highest dose often 28.7 µM), hits mostly inhibitors | P. falciparum luciferase reporter growth, 96 h
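Readout is luminescence from an integrated firefly luciferase in P. falciparum. Red cells, 2% hematocrit and 0.05% parasitemia final, were cultured with compound through two parasite generations (96 hours) at 37 C, 5% CO2.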
Pf growth 48h = inhibits P. falciparum growth in the first generation, 48 h | Potency, µM (series often up to 28.7 µM), actives largely listed as inhibitors | P. falciparum luciferase growth in erythrocytes, 48 h | 5.9% of 310,000 active | AID 504832
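First compound was added to culture medium, then infected red cells at 0.1% parasitemia and 2% hematocrit (final). After incubation at 37 C under 5% CO2, luciferase detection reagent was dispensed and light output recorded.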
NS1 inh = inhibitors of influenza NS1 protein function; Potency, µM (series often up to 46.1 µM); 0.4% of 270,000 active; calls by dose curve; note: actives are rising curves; nearly all actives have a fitted effect of over 50% in size
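OD600 was taken as the measure of yeast growth restored by compound in an NS1-expressing S. cerevisiae strain. Cells had been washed out of glucose medium and diluted 1:100 into galactose -URA medium, pH 6.0.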
Each line names hits and unclear results; the compound was inactive in the other large screens. Rows were chosen to be rich in hits. Some 21% of all compounds tested hit in one or more screens of this group. Unless noted, calls come from the whole dose curve; as a rule, active = well fitted curve in the direction sought with a large enough effect; inconclusive = small, poorly fitted or top-dose-only effect, or another doubt; inactive = no such curve, though single readings can be large; an effect the other way counts as inactive or inconclusive.

COc1ccccc1C(=O)NC(=Nc1nc2ccccc2o1)NC(=O)c1ccccc1OC	Cycloheximide cs 16.9, Shiga toxin inh 21.9, Pf growth 48h inconclusive
O=C(O)c1cc(Cl)c(Cl)cc1C(=O)N1CCOCC1	Pf growth 48h inconclusive (no result: Pf growth 96h)
COc1ccc(-c2nnc(SCc3ccccc3F)o2)cc1OC	Shiga toxin inh 52
FC(F)(F)C1=CC(c2ccc(Cl)cc2)=NCCN1	Pf growth 96h 2.6µM, Pf growth 48h inconclusive
O=S(=O)(NCC(O)c1ccccc1)c1cc(Cl)sc1Cl (configuration not stated)	Shiga toxin inh 25, Pf growth 48h inconclusive (no result: FBPA Giardia inh)
Cc1c(-c2nc(N)nc(C3CC3)c2C)nc(N)nc1C1CC1	none (no result: Cycloheximide cs, Shiga toxin inh, FBPA Giardia inh, Pf growth 96h, Pf growth 48h)
O=C(NCC(c1ccco1)N1CCCC1)c1cc2ccccc2s1 (configuration not stated)	Pf growth 96h 4.15µM, Pf growth 48h 2.62µM (no result: Cycloheximide cs, Shiga toxin inh, FBPA Giardia inh, NS1 inh)
CCC(=O)NC(c1ccc(Cl)cc1Cl)c1ccc2cccnc2c1O (configuration not stated)	FBPA Giardia inh inconclusive, Pf growth 48h 2.9µM (no result: Shiga toxin inh)
CCN1CCCC1Cn1c(-c2ccccc2)nc2c(NCc3ccccc3)nc(C)nc21 (configuration not stated)	none (no result: Cycloheximide cs, Shiga toxin inh, Pf growth 96h, Pf growth 48h, NS1 inh)
O=C(/C=C/c1ccc(Br)o1)Nc1nccs1	Cycloheximide cs 39, Shiga toxin inh 95 (no result: NS1 inh)
COCC(=O)Nc1c(C(=O)Nc2ccccc2OC)oc2ccccc12	Pf growth 96h inconclusive
COc1cccc(-n2nc(-c3ccnn3-c3ccc(F)cc3)c(=O)n(C)c2=O)c1	Pf growth 96h 12µM (no result: Pf growth 48h)
COc1cc(OC)c2c(c1C(CCN1CCN(c3ccccc3)CC1)c1ccc(N(C)C)cc1)OC(=O)CC2c1ccc(N(C)C)cc1 (configuration not stated)	none (no result: Pf growth 96h, Pf growth 48h, NS1 inh)
Cc1cc(=O)oc2c3c(cc(OCC(=O)N4CCC[C@H]4C(=O)O)c12)OC(C)(C)CC3	Pf growth 96h inconclusive, Pf growth 48h inconclusive
COC(C(=O)N1CCC(n2nccc2NC(=O)C2CC2)CC1)c1ccccc1 (configuration not stated)	Cycloheximide cs 41, Shiga toxin inh 107 (no result: FBPA Giardia inh)
COc1ccccc1NC(=O)c1ccc2c(c1)N(CC#N)C(=O)C(C)(C)O2	Pf growth 96h 12µM
Cc1ccc(N(C(=O)CNC(=O)c2ccco2)C(C(=O)NC2CCCC2)c2cccnc2)cc1 (configuration not stated)	none
CCN1C(=O)/C(=C/c2cccs2)SC1=Nc1ccc(OC)cc1	Pf growth 96h 4.65µM
CCc1nc(SCc2ccccc2C#N)n[nH]1	Pf growth 96h 9.28µM
CC(OC(=O)c1snc(C(=O)NC2CCCCC2)c1N)C(=O)NC(C)(C)C (configuration not stated)	Pf growth 48h inconclusive
Cc1ccc(OCC(=O)N2CCN(Cc3ccc4c(c3)OCO4)CC2)cc1	FBPA Giardia inh inconclusive (no result: NS1 inh)
CSc1ccc(CCNS(=O)(=O)c2csc(C(N)=O)c2)cc1	Pf growth 48h inconclusive (no result: FBPA Giardia inh)
C/C(=N\NC(=O)c1ccn(C)n1)c1ccc(NC(=O)C2CCCC2)cc1	Cycloheximide cs 31.5, Shiga toxin inh 79.2
N/C(=N\OC(=O)c1ccccc1Cl)c1ccccn1	none
CCOC(=O)c1sc(N(Cc2ccccc2)C(=O)COC(=O)c2cnccn2)nc1C	none
Cc1c(Cl)cccc1NC(=S)NCCc1ccccn1	Pf growth 96h inconclusive
N#CC(c1ccccc1O)N1N=C(c2ccccc2)CC1c1ccccc1 (configuration not stated)	Cycloheximide cs 62.8, Shiga toxin inh 96.6
CC1CC1C(=O)Nc1nc(-c2ccccn2)cs1 (configuration not stated)	Cycloheximide cs 22, Pf growth 96h 3.7µM (no result: Pf growth 48h)
CC(=O)N(C1=C(N)C(=O)c2ccccc2C1=O)C(C)C	FBPA Giardia inh inconclusive, Pf growth 96h 9.3µM, Pf growth 48h 13µM (no result: NS1 inh)
Cn1c(N)c(C(=O)COC(=O)CSc2ccccc2)c(=O)n(C)c1=O	Cycloheximide cs 16
CC(C)C(=O)N/N=C/c1ccc(OCc2ccccc2)cc1	none
O=C(O)c1c2c(nc3ccccc13)/C(=C/c1cccc([N+](=O)[O-])c1)CCC2	none
O=C(CCCN1CCC(O)(c2ccc(Br)cc2)CC1)c1ccc(F)cc1	Pf growth 96h 4.1µM, Pf growth 48h 8.3µM (no result: Cycloheximide cs, Shiga toxin inh, NS1 inh)
Cc1ccc(N(C(=O)Cn2nnc3ccccc32)C(C(=O)NCc2ccco2)c2cccnc2)cc1 (configuration not stated)	Pf growth 96h inconclusive, Pf growth 48h 10.4µM, NS1 inh inconclusive
COc1ccc(C(=O)N(C)C2CCN(C)CC2)cc1S(=O)(=O)Nc1cc(Cl)ccc1Cl	none
CS(=O)(=O)Oc1ccc(Br)cc1/C=C1/N=C(c2ccco2)OC1=O	Pf growth 96h 10.4µM
CCCC(=O)NC(c1ccccc1Cl)c1ccc2cccnc2c1O (configuration not stated)	Pf growth 96h inconclusive, Pf growth 48h inconclusive
CCN(c1ccccc1)S(=O)(=O)c1cccc(C(=O)N(C)CCOc2ccccc2)c1	Pf growth 96h inconclusive (no result: Cycloheximide cs, Shiga toxin inh, FBPA Giardia inh, NS1 inh)
COc1ccc(Nc2nc(N)nc(COc3ccc(OC)cc3)n2)cc1	none
O=C(c1ccc(OC2CCN(CCc3ccccc3)CC2)cc1)N1CCC[C@H]1CO	Pf growth 96h inconclusive
Cn1nc(OC(=O)Nc2ccccc2)cc1C(F)(F)F	Cycloheximide cs 27.9, Shiga toxin inh 37.2
CCc1cc2c(-c3ccccc3)cc(=O)oc2cc1OCC(=O)NCC1CCC(C(=O)O)CC1 (configuration not stated)	Pf growth 96h inconclusive
C/C(=N\NC(=O)CSc1nc(C)cc(C)n1)c1cccc([N+](=O)[O-])c1	none
CC(C)CCn1c(=O)[nH]c2ccccc21	none
CC(=O)c1ccc(OCC(O)CNCc2ccc3c(c2)OCO3)cc1 (configuration not stated)	Pf growth 48h 2.62µM
CC(C(=O)OCC(=O)c1ccc(Br)cc1)N1C(=O)C2C3CCC(C3)C2C1=O (configuration not stated)	Pf growth 96h 12µM (no result: FBPA Giardia inh)
CCCN1C(=O)/C(=C/c2ccc(N3CCCC3)c(C)c2)NC1=S	Cycloheximide cs 18.9, Shiga toxin inh 50.2, Pf growth 48h inconclusive
NCCc1nnc(SCc2ccccc2F)o1	none
Cc1ccc(/C(N)=N/OC(=O)Cc2ccccc2)cc1	Cycloheximide cs 53, Shiga toxin inh 54
NC(=O)c1ccccc1NC(=O)/C=C/c1ccccc1	Cycloheximide cs 34, Shiga toxin inh 63
COc1ccc(S(=O)(=O)N/N=C\c2ccc([N+](=O)[O-])o2)c(OC)c1	Pf growth 96h 10µM (no result: FBPA Giardia inh)
O=C(N/N=C/c1ccc(COc2ccc(Br)cc2)o1)c1ccc2c(c1)OCO2	Cycloheximide cs 15
O=C(O)C[C@@H](C(=O)O)C1c2ccccc2-c2ccccc21	none (no result: Cycloheximide cs, Shiga toxin inh, FBPA Giardia inh, Pf growth 96h, Pf growth 48h)
CCCCCC(=O)Nc1cc(S(=O)(=O)N2CCCCC2)ccc1N1CCOCC1	Pf growth 96h inconclusive, Pf growth 48h 13.1µM (no result: FBPA Giardia inh)
Cc1nnc(NC(=O)CSc2nnc(CC(=O)Nc3ccccc3F)n2C)s1	FBPA Giardia inh inconclusive
COc1ccc(-n2ccn3c(CCC(=O)N4CCN(c5cccc(C)c5C)CC4)nnc3c2=O)cc1	Pf growth 96h inconclusive, Pf growth 48h inconclusive (no result: FBPA Giardia inh)
COC(=O)C1=C(C)N(Cc2ccccc2)C(=NCc2ccccc2)N[C@H]1c1ccccc1	Pf growth 96h 1.69µM, Pf growth 48h inconclusive
CCOC(=O)C1(Cc2ccccc2C)CCCN(C(=O)CCn2nccc2C)C1 (configuration not stated)	none
